About 83,000 compounds went through this panel and 20% of them were active in at least one assay; those are over-represented in the sample as a whole.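 Each cell line was grown in a 96-well plate and treated with one concentration of compound for 48 hours. Values below 10 were considered active.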 Values without a mark were called inactive. Calls of active or inactive are those of the source.

Among the test systems are SK-MEL-2 melanoma; EKVX NSCLC; SN12C renal; UO-31 renal; TK-10 renal; ACHN renal; CAKI-1 renal; A498 renal; CCRF-CEM leukemia; MOLT-4 leukemia; SR leukemia; RPMI-8226 leukemia; OVCAR-8 ovarian; OVCAR-5 ovarian; SK-OV-3 ovarian; IGROV1 ovarian; OVCAR-3 ovarian; HS 578T breast; NCI/ADR-RES ovarian.
Common to all, as to assay: NCI-60 one-dose screen, 48 h (100 = growth as untreated, 0 = no growth, -100 = all killed)
What all share (conditions): 10 µM unless noted

As for `CC(C)=CCC[C@](C)(O)[C@H]1CC[C@]2(C)[C@@H]1CC[C@@H]1[C@@]3(C)CC[C@H](OC(=O)CCC(=O)O)C(C)(C)[C@@H]3CC[C@]12C`, the growth with SK-MEL-2 melanoma was -13.1% [100 µM] (active); in the assay on EKVX NSCLC it was 45.3% [100 µM]; with SN12C renal, 15% [100 µM]; in the assay on UO-31 renal, 19.5% [100 µM]; in the assay on TK-10 renal, 49.6% [100 µM]; in the assay on ACHN renal it was 21.4% [100 µM]. In addition, the growth in the assay with CAKI-1 renal is 21.4% [100 µM]; with A498 renal, 40.1% [100 µM]; in the assay on CCRF-CEM leukemia it was 3.55% [100 µM] (active); in the assay on MOLT-4 leukemia it was 5.86% [100 µM] (active); in the assay on SR leukemia, 29% [100 µM]; in the assay with RPMI-8226 leukemia it was 9.12% [100 µM] (active). Also, the growth with OVCAR-8 ovarian was 24.7% [100 µM]; in the assay with OVCAR-5 ovarian it was 41.7% [100 µM]; in the assay with SK-OV-3 ovarian it was 42.4% [100 µM]; in the assay on IGROV1 ovarian it was 15.3% [100 µM]; with OVCAR-3 ovarian, -32.1% [100 µM] (active); with HS 578T breast, 41.2% [100 µM]. In addition, in the assay on NCI/ADR-RES ovarian, the growth is 29.9% [100 µM].

Consider `N#C/C(C(=O)c1ccccc1)=C1/C(=O)Nc2ccc(Br)cc21`, for which the growth with SK-MEL-2 melanoma was 113%; with EKVX NSCLC, 87.5%; in the assay on SN12C renal it was 91.8%; with UO-31 renal, 67.2%; with TK-10 renal it was 142%; in the assay with ACHN renal, 88.7%. Also, the growth in the assay on CAKI-1 renal is 84%; in the assay with A498 renal, 96.8%; in the assay with CCRF-CEM leukemia it was 110%; in the assay on MOLT-4 leukemia it was 101%; in the assay on SR leukemia it was 101%; with RPMI-8226 leukemia, 102%. For the same molecule, the growth in the assay with OVCAR-8 ovarian is 99.5%; in the assay on OVCAR-5 ovarian, 107%; in the assay on SK-OV-3 ovarian, 85.7%; with IGROV1 ovarian, 90.9%; in the assay with OVCAR-3 ovarian, 107%; in the assay with HS 578T breast it was 92.5%. Further, the growth in the assay on NCI/ADR-RES ovarian is 98.8%.

For `COc1ccc(-c2cc(-c3ccc(OC)c(OC)c3)nc(SCCCCCC(=O)NO)n2)cc1`, the growth in the assay with SK-MEL-2 melanoma is 52.5%; in the assay with EKVX NSCLC, 62.5%; in the assay with SN12C renal, 77%; with UO-31 renal it was 68.6%; with TK-10 renal, 44.9%; in the assay on ACHN renal, 81.3%. Also, the growth in the assay with CAKI-1 renal is 53.7%; in the assay on A498 renal, 66.7%; with CCRF-CEM leukemia, 22.7%; with MOLT-4 leukemia, 14%; in the assay on SR leukemia, -1.05% (active); in the assay with RPMI-8226 leukemia it was 29.4%. Moreover, the growth in the assay on OVCAR-8 ovarian was 37.7%; in the assay with OVCAR-5 ovarian, 52.4%; in the assay with SK-OV-3 ovarian it was 46.6%; in the assay with IGROV1 ovarian, 61.6%; in the assay on OVCAR-3 ovarian, 64.8%; with HS 578T breast it was 44.7%. In the assay on NCI/ADR-RES ovarian, the growth is 101%.

With `Brc1ccc2c(c1)CN(C1CCCCC1)CO2`, the growth with SK-MEL-2 melanoma was 107%; with EKVX NSCLC, 101%; in the assay on SN12C renal, 113%; in the assay on UO-31 renal, 78.9%; in the assay with TK-10 renal it was 111%; with ACHN renal, 98.9%. In addition, the growth in the assay on CAKI-1 renal is 102%; in the assay with A498 renal it was 100%; with CCRF-CEM leukemia, 107%; in the assay with MOLT-4 leukemia, 99.7%; in the assay on SR leukemia, 96.3%; with RPMI-8226 leukemia it was 103%. Further, the growth in the assay with OVCAR-8 ovarian is 114%; with OVCAR-5 ovarian, 97.9%; in the assay on SK-OV-3 ovarian it was 92.3%; in the assay with IGROV1 ovarian, 107%; in the assay on OVCAR-3 ovarian it was 116%; in the assay on HS 578T breast, 91.7%. The growth with NCI/ADR-RES ovarian is 97.5%.

As for `c1coc2occoc=2o1`, the growth in the assay on SK-MEL-2 melanoma was 105%; with EKVX NSCLC, 106%; with SN12C renal it was 89.2%; in the assay with UO-31 renal it was 92.5%; in the assay with TK-10 renal it was 103%; with ACHN renal, 102%. For the same molecule, the growth with CAKI-1 renal is 101%; in the assay with A498 renal, 107%; in the assay with CCRF-CEM leukemia, 98.9%; in the assay on MOLT-4 leukemia, 114%; in the assay with SR leukemia it was 114%; with RPMI-8226 leukemia it was 100%. Further, the growth in the assay with OVCAR-8 ovarian was 107%; in the assay on OVCAR-5 ovarian, 101%; with SK-OV-3 ovarian it was 99.6%; with IGROV1 ovarian, 109%; with OVCAR-3 ovarian, 103%; in the assay with HS 578T breast it was 104%. Also, in the assay on NCI/ADR-RES ovarian, the growth was 107%.

In the case of `C=C(C)[C@@H]1CC[C@]2(C)[C@H](C(=O)C=C3[C@@H]4C[C@](C)(C(=O)N5CCN(C)CC5)CC[C@]4(C)CC[C@]32C)[C@@]1(C)CCC#N`, the growth in the assay with SK-MEL-2 melanoma was -78.6% [100 µM] (active); in the assay with EKVX NSCLC, -20.8% [100 µM] (active); with SN12C renal it was -86.9% [100 µM] (active); in the assay with UO-31 renal, -100% [100 µM] (active); with TK-10 renal, -87.8% [100 µM] (active); with ACHN renal it was -93.7% [100 µM] (active). Further, the growth is -96.2% [100 µM] (active) in the assay with CAKI-1 renal; -73.7% [100 µM] (active) in the assay on A498 renal; -34% [100 µM] (active) with CCRF-CEM leukemia; -45.9% [100 µM] (active) in the assay with MOLT-4 leukemia; 34.7% [100 µM] in the assay with SR leukemia; -54.5% [100 µM] (active) in the assay on RPMI-8226 leukemia. Further, the growth in the assay with OVCAR-8 ovarian was -70.9% [100 µM] (active); with OVCAR-5 ovarian it was -75.9% [100 µM] (active); in the assay with SK-OV-3 ovarian, -76.1% [100 µM] (active); with IGROV1 ovarian, -76% [100 µM] (active); in the assay on OVCAR-3 ovarian, -76.6% [100 µM] (active); with HS 578T breast it was -54.8% [100 µM] (active). Moreover, the growth in the assay on NCI/ADR-RES ovarian was -81.3% [100 µM] (active).

With `CC1(C)CC[C@]2(C(N)=O)CC[C@]3(C)C(=CC[C@@H]4[C@@]5(C)C/C(=C/c6cccnc6)C(=O)C(C)(C)[C@@H]5CC[C@]43C)[C@@H]2C1`, the growth in the assay on SK-MEL-2 melanoma is -57.5% [100 µM] (active); with EKVX NSCLC, 1.54% [100 µM] (active); in the assay with SN12C renal it was -58.8% [100 µM] (active); with UO-31 renal, -95.1% [100 µM] (active); in the assay with TK-10 renal it was -14.8% [100 µM] (active); in the assay with ACHN renal it was -61.1% [100 µM] (active). The growth was -30.6% [100 µM] (active) in the assay with CAKI-1 renal; -83.4% [100 µM] (active) in the assay on A498 renal; 2.68% [100 µM] (active) in the assay with CCRF-CEM leukemia; -9.98% [100 µM] (active) with MOLT-4 leukemia; 8.68% [100 µM] (active) with SR leukemia; -37.1% [100 µM] (active) in the assay on RPMI-8226 leukemia. The growth is -21.6% [100 µM] (active) with OVCAR-8 ovarian; -64% [100 µM] (active) in the assay with OVCAR-5 ovarian; 6.72% [100 µM] (active) with SK-OV-3 ovarian; -29.5% [100 µM] (active) in the assay with IGROV1 ovarian; -64.2% [100 µM] (active) with OVCAR-3 ovarian; 1.61% [100 µM] (active) in the assay on HS 578T breast. Further, the growth in the assay on NCI/ADR-RES ovarian was -25.7% [100 µM] (active).

The values are drawn from PubChem BioAssay (NCI).
